What all share (assay): NCI-60 one-dose screen, 48 h (100 = growth as untreated, 0 = no growth, -100 = all killed)
Holding throughout (settings): 10 µM unless noted

For test [1], the system named is SK-MEL-2 melanoma.
For test [2], the system named is EKVX NSCLC.
In test [3] the test system is SN12C renal.
In test [4] the test system is UO-31 renal.
The test system of test [5] is TK-10 renal.
Test [6] has as its system ACHN renal.
Test [7] deals with CAKI-1 renal.
The subject of test [8] is A498 renal.
Test [9] relates to CCRF-CEM leukemia.
Test [10] concerns MOLT-4 leukemia.
Test [11] relates to SR leukemia.
Test [12] deals with RPMI-8226 leukemia.
Test [13] relates to OVCAR-8 ovarian.
For test [14], the system named is OVCAR-5 ovarian.
Test [15] concerns OVCAR-4 ovarian.
Test [16] relates to SK-OV-3 ovarian.
Test [17] concerns IGROV1 ovarian.
The subject of test [18] is OVCAR-3 ovarian.
The test system of test [19] is HS 578T breast.
Test [20] concerns NCI/ADR-RES ovarian.

Structures are written as SMILES. The panel holds about 83,000 compounds, 20% with a hit somewhere; the sample as a whole holds those more often.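 Each cell line was grown in a 96-well plate and treated with one concentration of compound for 48 hours. Values below 10 were considered active.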 A number with no mark means an inactive call. Active and inactive are the calls of the source.

For `COc1cccc(/C=N/NC(=O)c2ccccc2N2CCCC2)c1O`, the growth in test [1] was -7.25% (active); in test [2], 41.7%; in test [3] it was 78.8%; in [4], 30.4%; in [5], 74.9%; in [6], 31.1%. The growth was 0.778% (active) in test [7]; 67.1% in [8]; -14% (active) in test [9]; 30.7% in [10]; 77.4% in [11]; -1.83% (active) in test [12]. For the same compound, the growth in [13] is 54.9%; in test [14] it was 57.9%; in test [15], 18%; in [16], 63.6%; in test [17], -24.3% (active); in test [18], -4.45% (active). In addition, the growth in test [19] was 87.3%; in test [20] it was 13.6%.

For `Cc1n[nH]c2ccc(Br)cc2c1=O`, the growth in test [1] was 99.4%; in test [2], 110%; in [3] it was 106%; in [4], 75.8%; in test [5], 104%; in [6], 100%. Besides, the growth in [7] was 103%; in [8], 83.7%; in test [9], 89.2%; in [10], 92.8%; in test [11], 100%; in test [12], 98.1%. Further, the growth in test [13] was 110%; in [14], 102%; in test [15], 125%; in test [16], 98.6%; in test [17], 99.6%; in test [18], 109%. Further, the results for the growth in test [19] and in test [20] were 101% and 110%, respectively.

For the compound `COc1ccc(-c2n[nH]c(=O)c3nc(NC(=S)Nc4ccc(Oc5ccccc5)cc4)sc23)cc1`, the growth is 98.6% in test [1]; 106% in test [2]; 100% in test [3]; 77.1% in [4]; 92.8% in [5]; 105% in [6]. Besides, the growth is 87.3% in [7]; 80.4% in test [8]; 81.2% in test [9]; 96.9% in test [10]; 81.6% in test [11]; 82.8% in test [12]. Further, the growth was 86.5% in test [13]; 104% in test [14]; 95% in test [15]; 94.9% in [16]; 104% in test [17]; 105% in test [18]. In addition, the growth was 97.7% in test [19] and 108% in test [20].

Consider `O=C1NC(=O)/C(=C/c2c(-c3ccccc3)nc3sc(COc4ccccc4)nn23)S1`, for which the growth in test [1] is 92.1%; in test [2] it was 91.9%; in [3] it was 102%; in [4], 84.7%; in [5] it was 108%; in test [6], 98.3%. Further, the growth in test [7] is 98%; in test [8] it was 78.7%; in test [9] it was 98.3%; in [10], 96.1%; in test [11], 90.2%; in test [12], 84.4%. For the same compound, the growth in test [13] was 105%; in [14], 115%; in test [15] it was 93.4%; in test [16], 105%; in test [17], 112%; in test [18], 110%. For the same compound, the growth in test [19] was 105%; in test [20], 100%.

Consider `CC1(C)CC2=C3C=C[C@@H]4[C@@]5(C)CCC(=O)C(C)(C)[C@@H]5CC[C@@]4(C)[C@]3(C)CC[C@@]2(C(=O)O)C[C@H]1O`, for which the growth in test [1] was 9.89% (active); in [2], 34.9%; in test [3] it was 21.8%; in test [4], 17.1%; in test [5], 16.9%; in [6], 8.49% (active). Besides, the growth in test [7] was 22.9%; in test [8] it was 34.9%; in test [9] it was 13.3%; in [10], 19.5%; in test [11] it was 24.4%; in test [12], -7.05% (active). For the same compound, the growth is 32.6% in [13]; 74.4% in [14]; 24.4% in test [15]; 1% (active) in test [16]; 16.5% in [17]; 11.6% in [18]. For the same compound, the figures for the growth in [19] and in test [20] were 58.1% and 33.3%, respectively.

For `CC/C(Cc1ccccc1)=C(\c1ccc(OCCCN(C)C)cc1)c1ccc(OC(=O)NCc2ccccc2)cc1`, the growth in [1] was 97.5%; in [2], 78%; in [3] it was 77.2%; in [4], 61.5%; in test [5], 92.2%; in test [6] it was 97.4%. The growth in [7] was 93.6%; in test [8] it was 85.2%; in test [9], 58.3%; in test [10], 45.4%; in [11], -22% (active); in test [12], 60.4%. For the same compound, the growth in test [13] is 76.1%; in test [14] it was 90.6%; in [15] it was 75.7%; in test [16], 91.2%; in [17], 59%; in [18] it was 87.8%. Further, the growth is 73.4% in test [19] and 81.4% in test [20].

With `Cc1cn(-c2cc(NC(=O)c3cncc(C#Cc4c(N)ncc5ccc(F)cc45)c3)cc(C(F)(F)F)c2)cn1`, the growth is 11.4% in [1]; 73.4% in test [2]; 54.5% in test [3]; 27.4% in [4]; 84.3% in test [5]; 60.6% in test [6]. Moreover, the growth is 72.1% in test [7]; 84% in test [8]; 39.6% in test [9]; 35.6% in test [10]; 51.4% in test [11]; 55.1% in test [12]. Also, the growth in [13] is 65.2%; in [14] it was 46.2%; in test [15], 79.6%; in [16] it was 87.6%; in [17], 32.9%; in [18], 84.5%. Also, the growth in [19] was 54.6%; in test [20], 79.1%.

For `O=c1c2ccccc2c(=O)c2c1sc1c(=O)c3ccc(O)cc3c(=O)c12`, the growth is -60.2% (active) in test [1]; -57.7% (active) in test [2]; -88.2% (active) in [3]; -52% (active) in test [4]; -95.4% (active) in test [5]; -77.3% (active) in test [6]. The growth in test [7] is -68.5% (active); in test [8], -98.3% (active); in [9] it was -23.3% (active); in test [10] it was -40.1% (active); in [11] it was -16.6% (active); in [12] it was -38.6% (active). In addition, the growth in test [13] was -11.5% (active); in [14], -74.7% (active); in test [15], -90.2% (active); in [16], -92.1% (active); in test [17] it was -24% (active); in test [18] it was -57.1% (active). For the same compound, the values for the growth in test [19] and in test [20] were -5.23% (active) and -14.1% (active), respectively.

The values are drawn from PubChem BioAssay (NCI).
